The test in a line: qHTS screen for small molecules that inhibit ELG1-dependent DNA repair: SAR in Cell-Based Luciferin Counter Assay. The method, boiled down: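 To flag compounds that inhibit or enhance luciferase, substrate reagent plus pinned compound received luciferase enzyme; luminescence was then imaged on a CCD-based reader.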
(In general: In qHTS, concentration-response curves come from the screen itself.)

Inconclusive results are not listed. Calls of active or inactive are those of the source. The call rests on the fitted dose curve; in most records, active means well fitted curve in the direction sought with a large enough effect; inconclusive means small, poorly fitted or top-dose-only effect, or another doubt; inactive means no such curve, though single readings can be large or run the other way.

`CC(=O)Oc1ccc(-c2nc(-c3ccccc3)no2)cc1`: the compound was called inactive.

Turning to `CN(Cc1ccco1)c1ncnc2ccc(-c3cccc(Cl)c3)cc12`, the result was inactive.

With `Cc1cc2ncc(-c3ccccc3)nc2cc1C`, the result was inactive.

`CC(C)CN(C)c1ccc(/C=C2\C=Cc3ccccc32)cc1`: the compound was classed as inactive.

`Cc1ccnc(NC(=S)N2CCN(c3ccc(N)cc3)CC2)c1`: the outcome was inactive.

`COc1cc(C)c2c(=O)cc(-c3ccccc3)oc2c1`: the call was inactive.

Consider `O=C(Nc1ccccn1)c1sc2ccc([N+](=O)[O-])cc2c1Cl`, for which the compound was called inactive.

For the compound `CC(=O)Nc1sc2c(c1-c1nc3ccccc3s1)CCCNC2`, the result was inactive.

For `COc1ccc(OC)c(-c2nnc3n2N=C(c2ccc(OC)c(OC)c2)CS3)c1`, the call was inactive.

Take `CCCCCn1ncc2c3sc(C)cc3n(C)c2c1=O`: the outcome was inactive.

On to `CN(C)c1cccc(-c2ccnc(N3CCC(C(N)=O)CC3)n2)c1`, for which the compound was classed as inactive.

As for `O=S(=O)(c1c(F)cccc1F)N1CCN(S(=O)(=O)c2c(F)cccc2F)CC1`, the compound was classed as inactive.

As for `Cc1ccc2nc3sc(C(=O)NCc4ccco4)cc3cc2c1`, the compound was classed as inactive.

Take `COc1ccccc1/C=C/c1nc2ccccc2s1`: the result was inactive.

As for `Nc1ccc2cccnc2c1`, the call was inactive.

As for `ICC[n+]1csc2ccccc21`, the compound was classed as inactive.

Consider `CN(C)c1ccc(/C=C2\CCc3ccccc32)cc1`, for which the call was inactive.

As for `CSc1ncnc2c1ncn2C1OC(CO)C(O)C1O` (stereo not drawn), the compound was classed as inactive.
